Experimental data published in a collection of fitness landscapes (doi:10.1126/science.1257360).
Over roughly 140,000 sequences, “enrichment ratio after two sorts for PhoP signalling” has its median near 0; the highest 2% begin near 11. Shown is part of a subset that was picked to be rich in the highest values.

B1: PhoQ; a variant is named by its letters at X, in order, P23837 (parent)
chain: MKKLLRLFFPLSLRVRFLLATAAVVLVLSLAYGMVALIGYSVSFDKTTFRLLRGESNLFYTLAKWENNKLHVELPENIDKQSPTMTLIYDENGQLLWAQRDVPWLMKMIQPDWLKSNGFHEIEADVNDTSLLLSGDHSIQQQLQEVREDDDDAEMTHSVAVNVYPATSRMPKLTIVVVDTIPVELKSSYMVWSWFIYVLSANLLLVIPLLWVAAWWSLRPIEALAKEVRELEEHNRELLNPATTRELTSLVRNLNRLLKSERERYDKYRTTLTDLTHSLKTPLXXLQXXLRSLRSEKMSVSDAEPVMLEQISRISQQIGYYLHRASMRGGTLLSRELHPVAPLLDNLTSALNKVYQRKGVNISLDISPEISFVGEQNDFVEVMGNVLDNACKYCLEFVEISARQTDEHLYIVVEDDGPGIPLSKREVIFDRGQRVDTLRPGQGVGLAVAREITEQYEGKIVAGESMLGGARMEVIFGRQHSAPKDE

Variants of: B1
Experiment: enrichment ratio after two sorts for PhoP signalling (ratio (wild type AVST 3.29)); higher = more functional
Conditions: with PhoP (E. coli)

Row | Variant | enrichment ratio
1 | NIYP | ≤ 0.25
2 | LAFW | ≤ 0.25
3 | YYWT | ≤ 0.25
4 | ASLK | 8.78
5 | ASLI | 12.7
6 | VRLL | ≤ 0.25
7 | ASLS | 10.2
8 | ASTI | 13.9
9 | ASLA | 14.6
10 | ASLL | 19.9
11 | ASTQ | 3.55
12 | ASWI | 2.59
13 | ASTK | ≤ 0.25
14 | ASDK | ≤ 0.25
15 | FNCT | ≤ 0.25
16 | VWPK | ≤ 0.25
17 | EMQV | ≤ 0.25
18 | RTWK | ≤ 0.25
19 | KHEA | ≤ 0.25
20 | EWFR | ≤ 0.25
21 | ASLT | 11.9
22 | KSLY | ≤ 0.25
23 | ASNY | ≤ 0.25
24 | ASLY | 13.9

Row | Variant | enrichment ratio
25 | ASMT | 12
26 | ASNT | ≤ 0.25
27 | ASFT | 1.36
28 | KSMT | ≤ 0.25
29 | KHPW | ≤ 0.25
30 | MQFI | 0.491
31 | WDYP | ≤ 0.25
32 | ATVW | 3.56
33 | WCCW | ≤ 0.25
34 | MCYN | 11.3
35 | MLYN | 1.73
36 | KCYN | ≤ 0.25
37 | MLYM | 8.36
38 | MCYM | 14.1
39 | KCYM | ≤ 0.25
40 | QGPI | ≤ 0.25
41 | VQSP | ≤ 0.25
42 | FRQT | ≤ 0.25
43 | YETN | ≤ 0.25
44 | ACSK | 4.64
45 | ACSF | 13.3
46 | ACSM | 13.2
47 | ACGR | ≤ 0.25
48 | GKCK | ≤ 0.25

Row | Variant | enrichment ratio
49 | TDGP | ≤ 0.25
50 | RGGM | ≤ 0.25
51 | NMRS | ≤ 0.25
52 | NMSA | ≤ 0.25
53 | HPHS | ≤ 0.25
54 | KMQE | ≤ 0.25
55 | TKQE | 16.5
56 | TIQC | 0.791
57 | PTQE | ≤ 0.25
58 | GGQE | ≤ 0.25
59 | YTQE | ≤ 0.25
60 | TQQE | 44.9
61 | RNQE | ≤ 0.25
62 | LAQE | ≤ 0.25
63 | TGQE | 24.5
64 | AIQE | ≤ 0.25
65 | TIQE | 15.1
66 | YCTL | 0.295
67 | YAID | ≤ 0.25
68 | WAIW | ≤ 0.25
69 | TIAS | 11.1
70 | HPPD | ≤ 0.25
71 | HRCR | ≤ 0.25
72 | RAAD | ≤ 0.25

Row | Variant | enrichment ratio
73 | GWLP | ≤ 0.25
74 | FRVC | ≤ 0.25
75 | SLQE | ≤ 0.25
76 | KAQE | ≤ 0.25
77 | SQQE | ≤ 0.25
78 | SNQE | 18.7
79 | KSQE | ≤ 0.25
80 | TLQE | 11.7
81 | RSER | ≤ 0.25
82 | WLMW | ≤ 0.25
83 | YVFS | ≤ 0.25
84 | GCFM | ≤ 0.25
85 | EFLK | ≤ 0.25
86 | TFAG | 2.03
87 | PFLG | ≤ 0.25
88 | TFTG | 13.3
89 | WILG | ≤ 0.25
90 | TFLG | 11.8
91 | TFFG | ≤ 0.25
92 | VSRM | ≤ 0.25
93 | TEYG | 1.95
94 | TAQQ | 32.8
95 | KAGI | ≤ 0.25
96 | LQQQ | ≤ 0.25

Row | Variant | enrichment ratio
97 | TAGI | 13.1
98 | NAGI | ≤ 0.25
99 | TAFP | 0.47
100 | YTNC | ≤ 0.25
101 | SRQY | ≤ 0.25
102 | TTYY | 2.55
103 | TTNS | 3.5
104 | SQFA | ≤ 0.25
105 | YTNY | ≤ 0.25
106 | STNY | 14.2
107 | TTNY | 25.4
108 | HVQK | ≤ 0.25
109 | PLIG | ≤ 0.25
110 | VDHE | ≤ 0.25
111 | NVTF | ≤ 0.25
112 | AIGF | 11.6
113 | WITF | ≤ 0.25
114 | CFGF | ≤ 0.25
115 | TMTF | 11.5
116 | TGGF | 15
117 | TMGF | 13.3
118 | VHGF | ≤ 0.25
119 | AHGF | ≤ 0.25
120 | THGF | 8.21

Row | Variant | enrichment ratio
121 | KCGF | ≤ 0.25
122 | TMHF | 1.51
123 | WAVD | ≤ 0.25
124 | HSRC | ≤ 0.25
125 | RGHS | ≤ 0.25
126 | VKVV | ≤ 0.25
127 | MFSR | ≤ 0.25
128 | LVPR | ≤ 0.25
129 | GRNL | ≤ 0.25
130 | YHIC | ≤ 0.25
131 | PQKS | ≤ 0.25
132 | SIVS | 4.88
133 | TLGF | 12.8
134 | PLGF | ≤ 0.25
135 | TNHF | ≤ 0.25
136 | MNGF | 3.05
137 | EYGF | ≤ 0.25
138 | TVGF | 18.5
139 | SLGF | 10.1
140 | TVHF | ≤ 0.25
141 | EEGF | ≤ 0.25
142 | NVGF | ≤ 0.25
143 | TNGF | 15.9
144 | EIGF | 17.3

Row | Variant | enrichment ratio
145 | EVNL | ≤ 0.25
146 | TCLE | ≤ 0.25
147 | KQLE | ≤ 0.25
148 | DCCE | ≤ 0.25
149 | THTS | 1.63
150 | SNKW | ≤ 0.25
151 | SQFG | ≤ 0.25
152 | TNGD | ≤ 0.25
153 | TLQF | 15.7
154 | TNGI | 15.2
155 | KAQF | ≤ 0.25
156 | MNGI | 5.05
157 | TNGL | 12.6
158 | MNGL | 9.61
159 | TNNL | 0.757
160 | TLHF | ≤ 0.25
161 | DQWL | ≤ 0.25
162 | LLTH | ≤ 0.25
163 | CFSY | ≤ 0.25
164 | QPRN | ≤ 0.25
165 | FNQY | ≤ 0.25
166 | DTFM | ≤ 0.25
167 | LQVE | ≤ 0.25
168 | AMMV | 21.8

Row | Variant | enrichment ratio
169 | AMPV | ≤ 0.25
170 | AMMD | ≤ 0.25
171 | AMMQ | 13.1
172 | AMMS | 1.12
173 | NMMI | ≤ 0.25
174 | AIMQ | ≤ 0.25
175 | ADMQ | ≤ 0.25
176 | AMMI | 15
177 | GMVM | 3.22
178 | SNKV | ≤ 0.25
179 | QQCV | ≤ 0.25
180 | HHKS | ≤ 0.25
181 | ISVD | ≤ 0.25
182 | AFGA | ≤ 0.25
183 | NYGC | ≤ 0.25
184 | WHYL | ≤ 0.25
185 | FFWY | ≤ 0.25
186 | FFGY | ≤ 0.25
187 | QGPY | ≤ 0.25
188 | QGGY | 14.3
189 | QGWY | 75.8
190 | QPGY | ≤ 0.25
191 | AGRM | ≤ 0.25
192 | AGDM | ≤ 0.25

Row | Variant | enrichment ratio
193 | TQGM | 14.5
194 | SAWM | 3.72
195 | SAIM | 11.6
196 | AGIM | 11.8
197 | MMIM | ≤ 0.25
198 | QEIM | ≤ 0.25
199 | TQRM | ≤ 0.25
200 | MEIM | 48.5
201 | TQWM | ≤ 0.25
202 | NAIM | ≤ 0.25
203 | GPHN | ≤ 0.25
204 | RDSY | ≤ 0.25
205 | HQTV | ≤ 0.25
206 | ISLP | ≤ 0.25
207 | DTRI | 1.89
208 | VMYN | ≤ 0.25
209 | SGRM | ≤ 0.25
210 | KYIM | ≤ 0.25
211 | SRIM | 13.7
212 | SGIM | 23.7
213 | SEWM | 3.99
214 | STIM | 15.3
215 | SEIM | 15.1
216 | YTIM | 1.25

Row | Variant | enrichment ratio
217 | ITIM | ≤ 0.25
218 | SGDM | ≤ 0.25
219 | RGIM | ≤ 0.25
220 | TGIM | ≤ 0.25
221 | NCFV | ≤ 0.25
222 | ACCP | ≤ 0.25
223 | AHDV | ≤ 0.25
224 | IAPL | 0.723
225 | FWFH | ≤ 0.25
226 | NRLH | ≤ 0.25
227 | YSSN | ≤ 0.25
228 | TQGP | ≤ 0.25
229 | SAGM | 12.9
230 | SNIM | ≤ 0.25
231 | SAGD | ≤ 0.25
232 | TQGH | 18.9
233 | SAPM | 2.5
234 | TQIV | 1.59
235 | IQGH | ≤ 0.25
236 | TQIM | 17.9
237 | TQPM | ≤ 0.25
238 | SLIM | ≤ 0.25
239 | SQIM | 20.8
240 | YRHV | ≤ 0.25

Row | Variant | enrichment ratio
241 | SCLV | 9.82
242 | QTDD | ≤ 0.25
243 | AISA | 10.4
244 | AFMR | ≤ 0.25
245 | MLCP | ≤ 0.25
246 | HKNV | ≤ 0.25
247 | RAQI | ≤ 0.25
248 | MIHT | ≤ 0.25
249 | DVMK | ≤ 0.25
250 | WFDE | ≤ 0.25
251 | HTHH | ≤ 0.25
252 | TQGQ | 28
253 | YDIM | ≤ 0.25
254 | ATIM | 19.5
255 | ADIM | ≤ 0.25
256 | TQGG | 1.42
257 | TQGA | 2.57
258 | TDIS | 1.04
259 | HSAY | ≤ 0.25
260 | EAHH | ≤ 0.25
261 | YEYT | ≤ 0.25
262 | DFEY | ≤ 0.25
263 | KYCC | ≤ 0.25
264 | SRCC | 0.803

Row | Variant | enrichment ratio
265 | IQCC | ≤ 0.25
266 | SNCC | 14.7
267 | SSTC | 10.3
268 | WICC | ≤ 0.25
269 | TSCC | 17.3
270 | SICC | 17.3
271 | KSCC | ≤ 0.25
272 | SSCC | 17.1
273 | SQCC | 8.97
274 | NSCC | ≤ 0.25
275 | IFYT | ≤ 0.25
276 | FSGP | ≤ 0.25
277 | NGLQ | ≤ 0.25
278 | YYFP | ≤ 0.25
279 | CTCC | ≤ 0.25
280 | YTCC | ≤ 0.25
281 | DWCC | ≤ 0.25
282 | TTCC | 11.5
283 | TQCC | 65
284 | ITCC | ≤ 0.25
285 | FQCC | ≤ 0.25
286 | GTCC | ≤ 0.25
287 | STCC | 13.7
288 | EYTF | ≤ 0.25

Row | Variant | enrichment ratio
289 | NSIQ | ≤ 0.25
290 | HLYG | ≤ 0.25
291 | PLPH | ≤ 0.25
292 | MDHD | ≤ 0.25
293 | IKKC | ≤ 0.25
294 | ARSL | 0.309
295 | ANVL | 13.9
296 | ANNL | 15.7
297 | HWVL | ≤ 0.25
298 | ANIL | 22.8
299 | ANYN | ≤ 0.25
300 | ADVL | 3.21
301 | AIIL | 1.11
302 | ANYM | 0.253
303 | AHIL | ≤ 0.25
304 | ANSL | 16.8
305 | ADSL | ≤ 0.25
306 | GFRD | ≤ 0.25
